Experimental findings from PubChem BioAssay (Tox21) are described below.

Experiment [1] in a line: qHTS assay for small molecule agonists of the p53 signaling pathway - cell viability (AID 651633; calls by dose curve; further: nearly all actives have a fitted effect of over 30% in size; further: potency means the concentration at half of the fitted maximal effect). Summed up: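 p53RE-bla cells, seeded at 4,000 per well and rested 5 h at 37 C/5% CO2, received compounds in DMSO for 16 h at 37 C. CellTiter-Glo was then added, and luminescence was read after 30 min at room temperature to gauge cytotoxicity.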
The nature of experiment [2]: qHTS assay for small molecules that induce genotoxicity in human embryonic kidney cells expressing luciferase-tagged ATAD5 - cell viability (AID 651634; calls by dose curve; further: nearly all actives have a fitted effect of over 25% in size; further: potency means the concentration at half of the fitted maximal effect). An outline of the steps: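 Seeding of 2,000 HEK293T ATAD5-luciferase cells per well preceded pin-tool compound transfer. Plates sat 15.5 hr at 37C under 5% CO2, then fluorescence was read after 30 min with CellTiter-Fluor.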

Experiment [3] is described as follows: qHTS assay for small molecule disruptors of the mitochondrial membrane potential - cell viability (AID 720634; calls by dose curve;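 further: human HepG2 liver cancer cells; on the % scale 0 is the no-effect control and ±100 the full control effect; nearly all actives have a fitted effect of over 20% in size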). Summed up: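 Measuring cytotoxicity alongside mitochondrial potential, the screen quantified ATP by luminescence in HepG2 cells after 1 hr compound incubation and a 30 min room-temperature CellTiter-Glo step.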
Experiment [4] is described as follows: qHTS assay for small molecule disruptors of the mitochondrial membrane potential (AID 720635). Further: potency means the concentration at half of the fitted maximal effect. Summed up: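 HepG2 cells (2,000/well) attached overnight at 37C, then took compound for 1 hr at 37C, 5% CO2. Mito-MPS dye was added for 30 min; fluorescence was read at 490/535 nm (monomers) and 540/590 nm (aggregates).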
A general note: qHTS replaces the single test concentration by a dilution series.

Experiment [5] in a line: qHTS assay to test for compound auto fluorescence at 590 nm (red) in HepG2 cells (AID 720674). Further: on the % scale 0 is the no-effect control and ±100 the full control effect. An outline of the steps: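 Rose Bengal sodium served as the red fluorophore standard. HepG2 monolayers (overnight attachment, MEM with 10% FBS) were exposed to test compounds for 1 hr at 37 C and read at Ex 540/Em 590 nm.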
A short description of experiment [6]: qHTS assay to test for compound auto fluorescence at 460 nm (blue) in HEK293 cells (AID 720678). Further: on the % scale 0 is the no-effect control and ±100 the full control effect. An outline of the steps: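 Blue read-out at excitation 405 nm and emission 460 nm follows overnight compound exposure of HEK293 cells at 37C in 5% CO2. Activity is given as auto fluorescence equivalency to triamterene.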
Experiment [7] in a line: qHTS assay to test for compound auto fluorescence at 590 nm (red) in HEK293 cells (AID 720679). Further: on the % scale 0 is the no-effect control and ±100 the full control effect. Summed up:
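Red channel, Ex/Em 540/590nm; signal expressed as equivalency to Rose Bengal sodium. HEK293, 2,000 cells/well, 10% dialyzed FBS; 23 nL compound pinned after 4-5 hr attachment; overnight 37C/5% CO2 before reading.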

Experiment [8] in a line: qHTS assay to test for compound auto fluorescence at 535 nm (green) in HEK293 cells (AID 720680). Further: on the % scale 0 is the no-effect control and ±100 the full control effect.
A short description of experiment [9]: qHTS assay to test for compound auto fluorescence at 460 nm (blue) in HEK293 cell free culture (AID 720681). Further: on the % scale 0 is the no-effect control and ±100 the full control effect. An outline of the steps:
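Test compounds were pinned into cell-free culture medium (DMEM with 10% FBS) and fluorescence was read directly at Ex/Em 405/460 nm. Signals were expressed as fluorescence equivalents of triamterene, with DMSO vehicle as control.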

Experiment [10] in a line: qHTS assay to test for compound auto fluorescence at 535 nm (green) in HEK293 cell free culture (AID 720682). Further: on the % scale 0 is the no-effect control and ±100 the full control effect. Summed up: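 Intrinsic compound fluorescence is measured in culture medium containing 10% FBS, with excitation at 485 nm and detection at 535 nm, referenced to fluorescein.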
Experiment [11] can be described thus: qHTS assay to test for compound auto fluorescence at 590 nm (red) in HEK293 cell free culture (AID 720683). Further: on the % scale 0 is the no-effect control and ±100 the full control effect. An outline of the steps:
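Tox21 10K library compounds were pinned into cell-free DMEM with 10% FBS and fluorescence was read at excitation 540 nm. Activity is expressed as Rose Bengal sodium equivalency.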

The nature of experiment [12]: qHTS assay to test for compound auto fluorescence at 590 nm (red) in HepG2 cell free culture (AID 720684). Further: on the % scale 0 is the no-effect control and ±100 the full control effect. Summed up: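 Measured in medium alone (MEM containing 10% FBS) following pintool addition of compound; emission at 590 nm with 540 nm excitation, referenced to Rose Bengal sodium.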
The nature of experiment [13]: qHTS assay to test for compound auto fluorescence at 460 nm (blue) in HepG2 cell free culture (AID 720685). Further: on the % scale 0 is the no-effect control and ±100 the full control effect. Summed up: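 Compound (23 nL) or DMSO pinned into cell-free MEM with 10% FBS; blue fluorescence read at 405/460 nm excitation/emission, expressed as auto-fluorescence equivalency to triamterene.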
Experiment [14] can be described thus: qHTS assay to test for compound auto fluorescence at 535 nm (green) in HepG2 cell free culture (AID 720686). Further: on the % scale 0 is the no-effect control and ±100 the full control effect.
Experiment [15] is described as follows: qHTS assay to test for compound auto fluorescence at 460 nm (blue) in HepG2 cells (AID 720687). Further: on the % scale 0 is the no-effect control and ±100 the full control effect. Summed up:
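Cells (2,000/well in MEM with 10% FBS) attached overnight at 37 C, then were exposed to compound or DMSO for 1 hr at 37 C, 5% CO2. Fluorescence read at Ex/Em 405/460 nm, expressed as triamterene-equivalent signal.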

Experiment [16] can be described thus: qHTS assay for small molecules that induce genotoxicity in human embryonic kidney cells expressing luciferase-tagged ATAD5 (AID 651632). Further: on the % scale 0 is the no-effect control and ±100 the full control effect; nearly all actives have a fitted effect of over 15% in size. Summed up: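 Reporter cells (HEK293T) express luciferase-tagged ATAD5, a protein that accumulates after DNA damage. Treat 16 hr at 37C/5% CO2, add Amplite, wait 30 min at RT, and read luminescence.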
Experiment [17] addresses Glucocorticoid receptor (Homo sapiens) (UniProt P04150). The experiment in a line: qHTS assay to identify small molecule agonists of the glucocorticoid receptor (GR) signaling pathway (AID 720691; active means well fitted activation curve with a large enough effect in the signal ratio in the repeat runs, not every such curve was filed as active; the % refers to the signal ratio; further: on the % scale 0 is the no-effect control and ±100 the full control effect). The settings on record: GR-bla HeLa, beta-lactamase reporter ratio, 18 h; activation: at 62.4 µM (top of the series). Summed up:
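Reporter read-out: fluorescence intensity following 2 h room-temperature LiveBLAzer B/G FRET substrate loading. Prior step: GR-bla HeLa cells held 4 h, then treated 18 h at 37 C.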

A short description of experiment [18]: qHTS assay to test for compound auto fluorescence at 535 nm (green) in HepG2 cells (AID 720675). Further: on the % scale 0 is the no-effect control and ±100 the full control effect.
Experiment [19] concerns the target Glucocorticoid receptor (Homo sapiens) (UniProt P04150). The experiment in a line: qHTS assay to identify small molecule antagonists of the glucocorticoid receptor (GR) signaling pathway (AID 720692; active means well fitted inhibition curve with a large enough effect in the signal ratio in the repeat runs, not every such curve was filed as active; the % refers to the signal ratio; further: potency means the concentration at half of the fitted maximal effect). An outline of the steps: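 Dexamethasone (5 nM final) stimulated a stably integrated GRE-beta-lactamase reporter in HeLa cells during 18 h co-incubation with compounds; signal was quantified as fluorescence intensity of B/G FRET substrate after 2 h.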

Each structure is given as a SMILES string. “And” between values parts separate entries of the source, which are not always exact repeats. Equal entries are not always repeated. A number with no mark means an inactive call. Records with an inconclusive call do not appear. The source made the active and inactive calls. Unless noted, the call rests on the fitted dose curve; in most records, active means well fitted curve in the direction sought with a large enough effect in the repeat runs; inconclusive means weak or mixed curves; inactive means no such curve, though single readings can be large; an effect the other way counts as inactive or inconclusive.

Sequence of Glucocorticoid receptor (Homo sapiens) (P04150 whole entry, looked up): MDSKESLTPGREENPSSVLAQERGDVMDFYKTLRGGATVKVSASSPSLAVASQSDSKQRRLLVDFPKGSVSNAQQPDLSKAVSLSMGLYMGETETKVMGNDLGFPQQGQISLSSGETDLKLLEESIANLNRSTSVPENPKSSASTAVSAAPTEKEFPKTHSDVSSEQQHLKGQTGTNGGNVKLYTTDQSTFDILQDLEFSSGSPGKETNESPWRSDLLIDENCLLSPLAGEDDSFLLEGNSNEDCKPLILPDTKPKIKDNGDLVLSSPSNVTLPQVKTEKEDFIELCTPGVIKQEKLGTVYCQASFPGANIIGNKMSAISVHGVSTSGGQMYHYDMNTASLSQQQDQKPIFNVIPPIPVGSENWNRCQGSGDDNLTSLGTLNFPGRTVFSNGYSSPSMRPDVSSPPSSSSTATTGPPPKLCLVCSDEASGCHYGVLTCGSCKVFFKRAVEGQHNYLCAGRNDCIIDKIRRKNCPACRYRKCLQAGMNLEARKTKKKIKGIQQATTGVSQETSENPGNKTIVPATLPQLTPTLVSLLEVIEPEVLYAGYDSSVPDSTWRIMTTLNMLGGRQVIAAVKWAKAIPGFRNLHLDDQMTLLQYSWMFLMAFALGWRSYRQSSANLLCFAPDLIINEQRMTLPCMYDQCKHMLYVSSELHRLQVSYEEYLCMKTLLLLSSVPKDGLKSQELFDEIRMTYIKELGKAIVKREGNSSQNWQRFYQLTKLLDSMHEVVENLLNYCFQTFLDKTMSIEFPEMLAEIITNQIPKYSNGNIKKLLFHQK

Consider `Cc1cc2c(C(C)C)c(O)c(O)c(C=O)c2c(O)c1-c1c(C)cc2c(C(C)C)c(O)c(O)c(C=O)c2c1O`, for which the values for the Potency in [1], in experiment [2] and in experiment [4] were 8.41 µM (active), 13.3 µM (active) and 11.9 µM (active), respectively. Moreover, the Potency entry in experiment [3], in experiment [5], in experiment [6], in [7], in experiment [8] and in experiment [9] was “inactive” each time. Moreover, the Potency entry in experiment [10], in experiment [11], in [12], in [13], in experiment [14] and in [15] was “inactive” each time.

For `c1cc(OCC2CO2)cc(OCC2CO2)c1` (stereo not given), the Potency entry in experiment [16], in experiment [3], in experiment [5], in experiment [6], in experiment [7] and in experiment [8] was “inactive” throughout. Moreover, the Potency result in experiment [9], in [10], in experiment [11], in [12], in experiment [13] and in [14] was “inactive” throughout. The Potency entry in experiment [15] and in [17] was “inactive” each time.

Turning to `SCCCCCCCCS`, the Potency result in experiment [1], in experiment [3], in experiment [5], in [18], in experiment [6] and in [7] was “inactive” throughout. In addition, the Potency entry in experiment [8], in experiment [9], in experiment [10], in experiment [11], in [12] and in experiment [13] was “inactive” each time. Moreover, the Potency entry in [14] and in experiment [15] was “inactive” each time.

With `COc1cc(C(C)C)c2c(c1)S(=O)(=O)N(COc1cc(=O)n3cccc(OCCN4CCCCC4)c3n1)C2=O`, the Potency result in experiment [16], in [2] and in [3] was “inactive” throughout. Further, the fluorescence, relative to Rose Bengal in experiment [5] was 0.436% [at 18.6 µM]. For the same compound, the fluorescence, % of triamterene in experiment [6] is 0.0293% [at 18.6 µM]. For the same compound, the fluorescence, % of fluorescent control was 0.266% [at 18.6 µM] in experiment [7]; -0.0582% [at 18.6 µM] in [9]; 0.355% [at 18.6 µM] in experiment [11]; -0.155% [at 18.6 µM] in experiment [13]; 0.0401% [at 18.6 µM] in [15]. Moreover, the activity change in [10] is -0.182% [at 18.6 µM, stronger effect = higher value]. Besides, the fluorescence, % of fluorescein control in [14] is -0.0973% [at 18.6 µM]. Further, in experiment [19], the Potency was 10.4 µM (active).

As for `CN(C)CCCN1c2ccccc2CCc2ccccc21`, the Potency entry in experiment [2], in [3], in [5], in experiment [18], in experiment [6] and in experiment [7] was “inactive” throughout. Also, the Potency entry in experiment [8], in experiment [9], in experiment [10], in experiment [11], in experiment [12] and in [13] was “inactive” throughout. Moreover, the Potency entry in experiment [14] and in experiment [15] was “inactive” each time.

As for `CN(C)c1ccc(N=Nc2ccccc2C(=O)O)cc1`, the Potency in [2] was 54.5 µM (active). Moreover, the Potency entry in experiment [3], in experiment [5], in experiment [18], in experiment [6], in experiment [7] and in [8] was “inactive” throughout. Moreover, the Potency result in [9], in experiment [10], in [11], in experiment [12], in [13] and in experiment [14] was “inactive” in each case. Besides, the Potency entry in experiment [15] and in experiment [17] was “inactive” each time.

As for `Clc1ccc(C(c2ccccc2Cl)C(Cl)Cl)cc1` (stereo not given), the Potency in [1] is 23.7 µM (active); in experiment [4] it was 13.3 µM (active) and 27.3 µM (active); in experiment [19] it was 10.7 µM (active) and 27.5 µM (active). The Potency entry in [2], in [3], in experiment [5], in experiment [18], in experiment [6] and in experiment [7] was “inactive” in each case. Also, the Potency entry in experiment [8], in experiment [9], in experiment [10], in experiment [12], in experiment [14] and in experiment [15] was “inactive” each time.
